Where “and” joins values, the source holds several entries; their conditions need not be identical. Equal values may be shown once. The panel holds about 83,000 compounds, 20% with a hit somewhere; the sample as a whole holds those more often.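 Testing used 96-well plates and a 48-hour single-concentration exposure. Example: -40 means 40% of the starting cells died.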 A number with no mark means an inactive call. Calls of active or inactive are those of the source. Where a SMILES comes first, the peptide text is derived from it. The star is where a group is joined. Trt = c1ccc(C(c2ccccc2)(c2ccccc2)*)cc1; Cbz = O=C(OCc1ccccc1)*
Test system: HS 578T breast
Assay: NCI-60 one-dose screen, 48 h (100 = growth as untreated, 0 = no growth, -100 = all killed)
Settings: 10 µM
Protocol: Growth inhibition of the HS 578T human tumor cell line is measured as a screen for anti-cancer activity. Cells are grown in 96 well plates and exposed to the test compound for 48 hours. Compounds are tested at a single concentration, which is 10^-5 M for most compounds. The reported endpoint is percent growth (GI% or GIPRCNT), where numbers from 0 - 100% represent growth inhibition, and numbers from -100% - 0 represent cell death. For example, a value of 40 represents 60% growth inhibition. A value of 0 means no net growth occurred over the course of the experiment. A value of -40 indicates 40% of cells at the beginning of the experiment died by the end of the experiment. A value of -100 means all cells are dead at the end of the experiment.
NCI-60 Human Tumor Cell Lines Screen was performed using the standard one-dose NCI protocol, which is described in more detail at https://dtp.cancer.gov/discovery_development/nci-60/default.htm.
Compounds with GIPRCNT values below 10 were considered active. Activity score was based on GIPRCNT using the following formula: […]
Score is 0 for GIPRCNT values of 100 or above, 50 for GIPRCNT values of 0, and 100 for GIPRCNT values of -100.

| Compound | growth |
| --- | --- |
| COc1ccc(-c2cscc2N)cc1 | 106% |
| O=C(O)c1c(Cl)c(Cl)c(Cl)c(Cl)c1-c1c2cc(I)c(=O)c(I)c-2oc2c(I)c(O)c(I)cc12 | 107% and 93.5% |
| CN(C)C(=O)c1ccc(SC(=S)NCc2ccccc2)cc1 | 116% |

Same assay, conditions: 10 µM unless noted

| Compound | growth |
| --- | --- |
| O=C1c2ccccc2C(=O)c2sc(Nc3ccc(Cl)cc3)nc21 | 70.6% |
| COc1cc(/C=C/C(C)=O)ccc1O | 113% |
| O=C(Nc1cccc(Br)c1)Oc1ccc(Cl)c2cccnc12 | 50.9% [100 µM] |
| O=Nc1ccccc1N=O | 84.2% |
| CC(=O)Nc1cccc2cc(O)ccc12 | 132% and 101% and 98.5% |
| C[N+](C)=c1ccc2nc3c(cc(NCCCNc4cc5oc6cc(=[N+](C)C)ccc-6nc5c5ccccc45)c4ccccc43)oc-2c1 | 87.4% |
| CN(C)c1ccc(C(=C2C=CC(=[N+](C)C)C=C2)c2ccc(N(C)C)cc2)cc1 (tested in a mixture with another compound) | -1.97% (active) |
| N#CSCc1ccc(Cl)c(CSC#N)c1 | 49% |
| COc1ccccc1OC(=O)Oc1ccccc1OC | 92.4% and 102% |
| CNC(=O)N/N=C/c1ccc([N+](=O)[O-])o1 | 98.1% |
| CCC(CC)COC(=O)c1ccc(O)c(O)c1 | 86.8% |
| S=C(NCCNC(=S)[S][Sn]([c]1ccccc1)([c]1ccccc1)[c]1ccccc1)[S][Sn]([c]1ccccc1)([c]1ccccc1)[c]1ccccc1 | -14.5% (active) |
| O=C(/C=C\c1ccccc1)N1c2ccccc2CC1c1c[nH]c2ccccc12 (stereo not given) | 75.3% |
| CC(=Nc1ccc(N(C)C)cc1)c1ccccc1 | 74.2% |
| Cc1cc2nc(CS)[nH]c2cc1C | 103% |
| Cc1ccc(N=C=C(c2ccccc2)c2ccccc2)cc1 | 91.1% |
| NC(=O)/C=C/C(=O)c1c(Cl)cccc1Cl | -7.11% (active) |

| Compound | growth |
| --- | --- |
| O=C1C2=C(Nc3cc([N+](=O)[O-])ccc3N2)OC1c1c2ccccc2cc2ccccc12 (stereo not given) | 73.6% |
| CC1OC(OC2C(OC3CCC4(C)C(CCC5(C)C4CC=C4C6CC(C)(C)CCC6(CO)C(O)CC45C)C3(C)C)OC(C(=O)O)C(OC3OC(COC4OC(CO)C(O)C(O)C4O)C(O)C(O)C3O)C2O)C(O)C(O)C1O (stereo not given) | -35.2% (active) |
| Cc1ccc2c(ccc3c[n+]4c5ccccc5ccc4n32)c1 | 14.4% |
| O=[N+]([O-])c1ccc(N=Nc2ccc(O)cc2O)cc1 | 51.8% |
| CC(=O)ON=C1C=CC(=C(C#N)c2ccccc2)C=C1 | 15.5% |
| CCC(CCCN(CC)CCc1ccccc1)OC(=O)c1cc(OC)c(OC)c(OC)c1 (stereo not given) | 81.3% |
| CCC1OC(OC)C=CC1=O (stereo not given) | 96.9% |
| COC(=O)[C@@]12OC[C@]34[C@H]([C@@H](O)[C@@H]1O)[C@@]1(C)[C@H](O)C(=O)C=C(C)[C@@H]1C[C@H]3OC(=O)C(OC(C)=O)[C@@H]24 (stereo not given in full) | -33% (active) |
| c1ccc2c(c1)Nc1cc3ccccc3cc1N2 | 53.4% |
| Cc1ccc2nc(C[n+]3ccc4ccccc4c3)ccc2c1 | 90.8% |
| O=C(O)c1ccc2c3c(ncnc13)-c1ccccc1C2=O | 5.48% (active) |
| NC(N)=N/N=C/c1ccc([N+](=O)[O-])o1 | 105% |
| COC(=O)c1nc(=S)[nH]c(C(=O)OC)c1C(=O)c1ccc2ccccc2c1 | 103% |
| C1=C(c2ccccc2)C(c2ccc(OCCN3CCCCC3)cc2)Oc2ccccc21 (stereo not given) | 75.6% |
| COC(=O)C(CSC(c1ccccc1)(c1ccccc1)c1ccccc1)NC(=O)C(CC(N)=O)NC(=O)OCc1ccccc1 (stereo not drawn) (Cbz-Asn-Cys(Trt)-OMe; configuration not given here) | -20.4% (active) |
| COc1cc(NS(C)(=O)=O)ccc1Nc1c2ccccc2nc2ccccc12 | -6.75% [2.5 µM] (active) |
| Cc1cc(C(C)(CC(C)C)c2ccc(O)c(C)c2)ccc1O | 129% |

Same assay, conditions: 100 µM

| Compound | growth [%] |
| --- | --- |
| COc1ccc(-c2cscc2N)cc1 | 88.2 |
| O=C(O)c1c(Cl)c(Cl)c(Cl)c(Cl)c1-c1c2cc(I)c(=O)c(I)c-2oc2c(I)c(O)c(I)cc12 | 27.5 |
| CN(C)C(=O)c1ccc(SC(=S)NCc2ccccc2)cc1 | 45.7 |
